# From PubChem BioAssay AID540276 (National Center for Advancing Translational Sciences (NCATS), 2011)
# “And” between values parts separate entries of the source, which are not always exact repeats. Equal values may be shown once. Screen size: about 300,000 compounds; about 5,400 (1.8%) were called active. Not shown: some 28% with an inconclusive outcome. The full list was thinned out, with actives kept by preference. Unmarked numbers belong to inactive results. The call rests on the fitted dose curve; tested in HEK293 cells.
# Test: qHTS for inhibitors of binding or entry into cells for Marburg Virus
# Details: Marburg virus pseudotyped entry inhibition, cell reporter; series mostly up to 37.8 µM; activity change, negative = inhibition: at the top concentration
# On the % scale 0 is the no-effect control and ±100 the full control effect; potency means the concentration at half of the fitted maximal effect.
SMILES,"activity change, negative = inhibition",Potency
COc1cccc(/C=N/Nc2ncc(C(F)(F)F)cc2Cl)c1O,,0.794 µM (active)
C/C(Cl)=C\Cn1c(Nc2cccc(C)c2)nc2c1c(=O)n(C)c(=O)n2C,,11.6 µM (active)
Cc1ccc(OCC(=O)N/N=C/c2ccncc2)cc1,13.4%,
COc1ccc(Cl)cc1NS(=O)(=O)c1cccc(C(=O)NC2CCC(O)CC2)c1 (configuration not stated),2.44%,
CC1(C)CC(=O)c2ccc(O)cc2O1,-6.25% [at 46.1 µM],
O=C1CC(C(=O)O)NC(=S)N1 (configuration not stated),0.164% [at 46.1 µM],
COc1cccc(NC(=O)CN(C)S(=O)(=O)c2ccc(C)cc2)c1,0.928% [at 46.1 µM],
CCOC(=O)c1ccc(NC(=O)c2cccnc2)cc1,0.208%,
Cc1nc(N)nc(Cl)c1CCC1OCCO1,0.143% [at 46.1 µM],
COC(=O)C/C=C/[C@@H](C)[C@@H](/C=N/OC[C@@H](O)[C@H]1O[C@@H]2OC(C)(C)O[C@@H]2[C@H]1O)OC,21.9% [at 14.2 µM],
CN(Cc1ccccc1)C(=O)COC(=O)/C=C/c1ccc2c(c1)OCO2,25.9%,
Cc1cccc(NC(=O)C2CCN(S(=O)(=O)c3c(C)noc3/C=C/c3ccco3)CC2)c1,2.11% [at 46.1 µM],
COC(=O)c1ccc(COc2ccc(/C=N/NC(=O)C(=O)Nc3ccc(OC)cc3)cc2OC)o1,-1.32% [at 46.1 µM],
CC(C)CO/N=C1\C[C@@H](O)[C@@H](O)[C@@H]2[C@@H]3C(=O)N(C[C@@H]4CCCO4)C(=O)[C@@H]3CC[C@@H]12,-9.86% [at 14.2 µM],
COc1ccc(CCNC(=O)C(Sc2ccccn2)c2ccccc2)cc1OC (configuration not stated),-0.361%,
O=C(O)c1ccc(/C=N/Nc2nc(N3CCCCC3)nc(N3CCCCC3)n2)cc1,16% [at 46.1 µM],
O=C1C(=O)N(CCN2CCOCC2)[C@@H](c2ccccn2)/C1=C(/O)c1ccc(F)cc1,1.86%,
COC(=O)N(C)C1=C(C(=O)N2CCOCC2)CCCC1,-9.8%,
CC1(C)C(=O)CCC2(C)C1=CCC1C2C(=O)CC2(C)C1CCC2(O)C(=O)CO (configuration not stated),-26.4%,
O=C1CC2(CCCC2)C(=O)N1CN1CCN(S(=O)(=O)c2ccc(F)cc2F)CC1,-2.46%,
Cc1ccc(C(=O)OCC(=O)N2CCCCCC2)cc1S(=O)(=O)N1CCOCC1,4.19%,

SMILES,"activity change, negative = inhibition",Potency
COc1ccccc1CNC(=O)[C@@H]1CCCN1C(=O)[C@@H]1Cc2ccccc2CN1C(=O)OC(C)(C)C,-17.4% [at 46.1 µM],
COc1ccc(/C=N/S(=O)(=O)c2ccccc2)cc1OC,-3.98% [at 14.2 µM],
O=C(NCCN1CCOCC1)c1cc(-c2cccs2)nc2ccccc12,-10.3%,
CC(C)c1ccc2c(c1)c(SC(C)(C)C)c(CC(C)(C)C(=O)O)n2Cc1ccc(Cl)cc1,,11.2 µM (active) and 6.51 µM (active)
O=C(NC(Cc1ccccc1)C(=O)N1CCCC(C(F)(F)F)C1)c1ccccc1 (configuration not stated),-0.92%,
COC(CNC(=O)c1ccc2c(c1)ncn2-c1cc(C)cc(C)c1)OC,0.48% [at 46.1 µM],
COc1ccc(-c2nn(-c3ccccc3)cc2CN2CCCO2)c(F)c1,-6.45% [at 46.1 µM],
c1ccc(-c2nnc(N3CCOCC3)c3ccccc23)cc1,-2.47% [at 46.1 µM],
CCN(CC)CCNc1ccc(Cl)cc1[N+](=O)[O-],2.68%,
CCOc1ccc(NC(=O)c2cn(C3CCCCC3)c(=O)c3c2c2ccccc2n3C)cc1,0.938% [at 46.1 µM],
CN(C)c1cc2c(Nc3ccc4c(cnn4Cc4ccccc4)c3)ncnc2cn1,,8.91 µM (active)
CN(C)CCn1c2c(c(SCC(=O)Nc3ccccc3C(F)(F)F)nc1=O)CCCC2,28.8%,
COc1ccc(Cc2nnc(N/N=C/c3ccccc3O)[nH]c2=O)cc1OC,,3.66 µM (active)
O=C1NC(=O)C(CCc2ccccc2)(c2ccccc2)N1 (configuration not stated),-23.1%,
Cc1ccc(CN2CCNC(=O)C2CC(=O)NCc2csc(C(C)C)n2)cc1 (configuration not stated),10.2%,
CC(=O)Nc1cccc(NC(=O)c2c(-c3ccccc3)noc2C)c1,-18%,
CN1CCN(c2ccc([N+](=O)[O-])c(Sc3nc4ccccc4[nH]3)c2)CC1,-23.4%,
COc1ccc(C(O)(C2CCCCC2)C(CN2CCCC2)c2ccccc2)cc1 (configuration not stated),,8.91 µM (active)
Cc1ccc(C(=O)Nc2ccc(NC(=O)c3cccs3)cc2)c(C)c1,-1.43% [at 46.1 µM],
Cc1ccc(Nc2nc(-c3ccc(O)cc3O)cs2)nc1,,4.47 µM (active)
CC(C)Oc1ccc(Oc2ccc(C(F)(F)F)cn2)cc1,23.2% [at 46.1 µM],

SMILES,"activity change, negative = inhibition",Potency
CN(Cc1ccccc1Cl)C(=O)C1CCC(=O)N(CCc2cccc(F)c2)C1 (configuration not stated),-1.51%,
COc1cc(-c2cc(C(=O)OCC(=O)Nc3ccc4c(c3)OCO4)c3ccccc3n2)cc(OC)c1OC,-0.942%,
O=[N+]([O-])c1ccccc1/C=C/CN1CCCC(CO)C1 (configuration not stated),15.6%,
CCc1ccc(N2CC(C(=O)N3CCCCCC3)CC2=O)cc1 (configuration not stated),11% [at 46.1 µM],
COc1ccccc1CC(=O)NCCc1c[nH]c2ccccc12,-23.9% [at 46.1 µM],
CC1(C(=O)NNC(=S)NCC2CCCO2)CC1(Cl)Cl (configuration not stated),-2.45% [at 46.1 µM],
O=C(OC12CC3CC(CC(C3)C1)C2)c1ccc(NCc2cc(O)ccc2O)cc1,,4.47 µM (active)
O=C(c1cccc(S(=O)(=O)N2CCOCC2)c1)N1CCOCC1,14%,
CN(C)C(=O)c1ccc(NC(=O)c2ccccc2-c2ccccc2)cc1,0.637% [at 46.1 µM],
NC(=O)c1ccc(N2CCCC2)nc1,-7.25% [at 46.1 µM],
CCSc1nsc(NC(=O)Nc2cccc(C(C)=O)c2)n1,,10 µM (active)
CCC(=O)Nc1ccccc1N1CCN(S(C)(=O)=O)CC1,0.651%,
CS(=O)(=O)Nc1ccc(C2=NN(S(C)(=O)=O)C(c3cccs3)C2)cc1 (configuration not stated),15.1%,
COc1ccc(C(=O)Nc2ccccc2C(=O)N/N=C/c2ccc(O)c(OC)c2)cc1,,0.398 µM (active)
COC(=O)c1ccc(C(=O)NC2CC(C)(C)Cc3c2cnn3-c2ccc(F)cc2)nc1 (configuration not stated),-10.5%,
CCCC(CNC(=O)COC(=O)C1=NNC(=O)CC1)c1ccc(Cl)cc1Cl (configuration not stated),-8.92% [at 46.1 µM],
Cc1ccc(S(=O)(=O)C2(S(=O)(=O)c3ccc(C)cc3)CCCC2)cc1,,3.98 µM (active)
CC(C)Cn1c(SCC(=O)Nc2ccc(Cl)cc2F)nc(O)cc1=O,21%,
N=c1n(CCc2ccccc2)c2ccccc2n1Cc1ccccc1F,,5.17 µM (active)
CC(C=Cc1ccccc1)=NNS(=O)(=O)c1ccc([N+](=O)[O-])cc1,5.6% [at 46.1 µM],
